Bioassay records deposited in PubChem BioAssay by National Center for Advancing Translational Sciences (NCATS).
Most compounds without a hit are left out; they make up all but 2.8% or so of the library.
Pol beta inh: qHTS Assay for Inhibitors of DNA Polymerase Beta | Pol beta primer extension/strand displacement, fluorescence kinetic | Potency, µM (titrated, usually from 114 µM), hits mostly inhibitors | hit rate 1.3% among 340,000 | AID 485314, 2010 | P06746
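Human Pol beta at 10 nM; strand-displacement substrate 50 nM final. Compound exposure 15 min at room temperature before start, reaction 10 min at room temperature.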
PI5P4K alpha inh: qHTS for Inhibitors of phosphatidylinositol 5-phosphate 4-kinase (PI5P4K); PI5P4Kalpha enzyme, ADP-Glo luminescence, 60 min; active compounds read low; max response, %; hit rate 1.2% among 330,000; AID 652105, 2013; active means max response of -50% or lower; inconclusive means between -30% and -50%; inactive means -30% or higher; further: value at the top dose of about 77 µM
Target sequence (P48426 whole entry, looked up): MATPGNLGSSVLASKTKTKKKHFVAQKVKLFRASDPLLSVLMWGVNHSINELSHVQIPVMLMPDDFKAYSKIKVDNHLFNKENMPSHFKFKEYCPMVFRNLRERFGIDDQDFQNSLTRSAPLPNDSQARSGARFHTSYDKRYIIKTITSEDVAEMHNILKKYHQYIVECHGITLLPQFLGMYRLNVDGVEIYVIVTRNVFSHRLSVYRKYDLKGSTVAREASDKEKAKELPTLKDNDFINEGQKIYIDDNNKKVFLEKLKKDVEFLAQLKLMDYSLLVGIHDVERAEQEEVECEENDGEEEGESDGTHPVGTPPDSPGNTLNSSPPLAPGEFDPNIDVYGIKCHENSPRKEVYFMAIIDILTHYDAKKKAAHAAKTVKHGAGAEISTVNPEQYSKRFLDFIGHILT
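ADP-Glo luminescence end-point read after a 60 min room-temperature kinase reaction of PI5P4Kalpha plus substrate, initiated with ATP at 5 microM final. Buffer: 0.038 M HEPES pH 7.4, EGTA, 0.1% CHAPS, 5% DMSO.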
POLK inh: qHTS for Inhibitors of Polymerase Kappa; DNA polymerase kappa (Homo sapiens), Q9UBT6; purified Pol kappa, fluorescent DNA synthesis assay, 10 min; Potency, µM (top dose mostly 107 µM), usual class: inhibitors; hit rate 0.53% among 400,000; AID 588579, 2011
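Inhibition of 10 nM Pol kappa is measured by a fluorescent read-out at 0 and 10 min following addition of 50 nM substrate (final), with a 15-min room-temperature compound preincubation.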
PI4K2A inh: qHTS for small molecular inhibitors of PI4K2A | purified PI4K2A, ADP-Glo luminescence, 1 h; active compounds read low | AID 1346378, 2018 | Phosphatidylinositol 4-kinase type 2-alpha (Homo sapiens), Q9BTU6 | activity change, negative = inhibition, % at 76.9 µM | hit rate 0.13% among 420,000; in the data active means activity change below about -50%; inconclusive means mostly about -30% to -49%
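Compounds are screened against recombinant PI4K2A using PI as substrate and ATP, the latter dispensed at 300 microM. Reactions run one hour at ambient temperature before ADP-Glo detection; full inhibition defined by wells lacking enzyme.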
POLI inh: qHTS for Inhibitors of Polymerase Iota; Potency, µM (highest dose often 115 µM), actives largely listed as inhibitors; AID 588590, 2011; Pol iota fluorescent replication assay, 10 min; DNA polymerase iota (Homo sapiens), Q9UNA4; hit rate 1% among 390,000
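Fluorescent replication assay read twice, at 0 min and 10 min after adding 50 nM (final) substrate. Enzyme (10 nM) and compounds were first incubated 15 min at room temperature; enzyme-free buffer wells were negative controls.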
POLH inh: qHTS for Inhibitors of Polymerase Eta; DNA polymerase eta (Homo sapiens), Q9Y253; recombinant Pol eta, fluorescent DNA replication assay; hit rate 1.2% among 390,000; Potency, µM (titrated, usually from 114 µM), usual class: inhibitors; AID 588591, 2011
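Pol eta at 10 nM preincubated with compounds 15 min at room temperature; reaction started with fluorescent substrate (50 nM final) and read kinetically at 0 and 10 min.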
Large screens that a line does not name were inactive; ! = a repeat was not active. Unless noted, the call rests on the fitted dose curve; in most records, active means well fitted inhibition curve with a large enough effect; inconclusive means small, poorly fitted or top-dose-only effect, or another doubt; inactive means no such curve, though single readings can be large or run the other way.

O=c1nc(SCc2ccccc2Cl)nc(-c2ccc(Cl)cc2)[nH]1	none
O=C(N/N=C/c1ccc([N+](=O)[O-])o1)C1CC1	Pol beta inh 17.8µM, POLI inh 22.4µM, POLH inh 39.8µM
C=CCNC(=O)/C(C#N)=C\c1cc(Cl)c(O)c(OCC)c1	PI5P4K alpha inh -59, POLI inh inconclusive
COc1ccc(-c2cc(=O)c3c(O)cc(O)cc3o2)cc1	none (no result: Pol beta inh)
COC(=O)CSc1nc(-c2ccccc2)nc2ccc(F)cc12	none
Cn1c(CNc2ccccc2)cc(=O)n(C)c1=O	PI4K2A inh -69 (no result: PI5P4K alpha inh)
Cc1cc(=O)oc2cc(OCC(=O)N/N=C/c3ccccc3[N+](=O)[O-])ccc12	Pol beta inh 31.6µM, POLK inh inconclusive, POLI inh 28.2µM, POLH inh inconclusive
CCc1ccc(NC(=O)CSc2nc3n[nH]c(C)c3c(=N)n2-c2ccccc2C)cc1	POLI inh 89µM (no result: PI5P4K alpha inh)
Cn1nnnc1SCC1=C(C(=O)O)N2C(=O)[C@@H](NC(=O)[C@@H](O)c3ccccc3)[C@@H]2SC1	none (no result: Pol beta inh, PI5P4K alpha inh, PI4K2A inh, POLI inh, POLH inh)
COc1cc(NCCCCCCN)c2ncccc2c1OC	PI5P4K alpha inh inconclusive, PI4K2A inh inconclusive, POLI inh 11.2µM, POLH inh 44.7µM (no result: Pol beta inh)
O=C(COc1c(Cl)cccc1Cl)NN1C(=O)CSC1=S	POLI inh 18µM
CCn1c(C)cc(/C=C2\NC(=O)N(CC(=O)Nc3cccc(C)c3)C2=O)c1C	none
CC1CCC(C(C)C)C(P(=O)(c2ccccc2)c2ccccc2)C1 (stereo not drawn)	none (no result: Pol beta inh, PI5P4K alpha inh, PI4K2A inh, POLI inh, POLH inh)
O=C(c1cc(-c2ccc(Cl)cc2)on1)N(Cc1cccc(F)c1)Cc1ccco1	none (no result: PI5P4K alpha inh)
NCCCN(Cc1ccc(Cl)cc1)c1ccc(Br)cn1	none (no result: Pol beta inh, PI5P4K alpha inh, PI4K2A inh, POLH inh)
COc1ccc(CN(Cc2ccccc2)C(C)=O)cc1COc1ccc(NC(C)=O)cc1	none (no result: Pol beta inh, PI5P4K alpha inh, PI4K2A inh, POLH inh)
COc1ccc(C(CC(=O)Nc2ccc(F)c(Cl)c2)N2Cc3ccccc3C2=O)cc1OC (stereo not drawn)	none (no result: PI5P4K alpha inh)
O=C(N/N=C/c1ccc2ccccc2c1)c1ccc(COc2ccc3c(c2)CCC3)o1	Pol beta inh 35µM, POLH inh 10µM
C#CCOCCOCCOCCNc1nc(N2CCN(C(=O)Cn3cc(CCCN=C(N)N)nn3)CC2)nc(N2CCN(C(=O)Cn3cc(CCCN=C(N)N)nn3)CC2)n1	Pol beta inh 1.58µM (no result: PI5P4K alpha inh, POLK inh, PI4K2A inh, POLI inh, POLH inh)
O=C(COc1ccccc1Cl)Nc1cc(NC(=O)COc2ccccc2Cl)cc(C(=O)O)c1	Pol beta inh 79.4µM
Cc1ccc(-c2cc(C(=O)N/N=C/c3c[nH]c4ccccc34)n[nH]2)o1	Pol beta inh 28.2µM, POLK inh inconclusive, POLI inh inconclusive
Cc1ccc(-n2nc3ccc(NC(=O)c4ccco4)cc3n2)cc1	Pol beta inh 25µM, POLI inh inconclusive, POLH inh inconclusive
O=C(O)c1cc(-c2ccc(N3CCOCC3)cc2)nn1-c1ccc(F)cc1	none
Cc1ccc(C)c(NC(=O)c2ccc(CS(=O)(=O)Cc3ccccc3C)o2)c1	none (no result: Pol beta inh, PI5P4K alpha inh, POLK inh, POLI inh, POLH inh)
COc1cc(/C=C(\C#N)c2ccccn2)cc(OC)c1O	none
NS(=O)(=O)c1ccc(CCNC(=O)c2ccc(Cl)s2)cc1	none
O=C1OC(c2ccco2)=N/C1=C\c1ccc(-c2cccc(C(F)(F)F)c2)o1	POLH inh 79µM
CCCOc1ccc(/C=C/c2[nH]c(=O)[nH]c(=O)c2[N+](=O)[O-])cc1OCC	none
COc1ccc(-c2nc3ccccc3o2)cc1NC(=O)c1ccc(OCC(C)C)cc1	POLH inh inconclusive (no result: PI5P4K alpha inh)
Cc1ccc(CN2CCCCC(NC(=O)C(C)(C)C)C2=O)cc1 (stereo not drawn)	none (no result: Pol beta inh, PI5P4K alpha inh, POLK inh, POLI inh, POLH inh)
CC(C)c1onc(-c2c(Cl)cccc2Cl)c1COc1ccc(/C=C/c2cccc(C(=O)O)c2)c(Cl)c1	POLK inh 29.9µM (no result: Pol beta inh, PI5P4K alpha inh, PI4K2A inh, POLI inh, POLH inh)
Cc1nnc(N/N=C/c2c(Cl)cccc2Cl)n1N	PI4K2A inh inconclusive, POLI inh 11µM
COc1cc2nc(N3CCN(C)CC3)nc(NC3CCN(C)CC3)c2cc1OC	none (no result: Pol beta inh, PI5P4K alpha inh, PI4K2A inh, POLH inh)
CCC(=O)Nc1ccc(S(=O)(=O)NCc2cccn2Cc2cccc(C)c2)cc1	POLI inh 89.1µM (no result: PI5P4K alpha inh)
COc1ccc2nc(N3C(=O)C(O)=C(C(=O)c4ccco4)C3c3ccc(C)o3)sc2c1 (stereo not drawn)	PI5P4K alpha inh -50, POLI inh inconclusive (no result: Pol beta inh)
COc1cc(/C=N/NC(=O)COc2ccc([N+](=O)[O-])cc2)ccc1OCC(=O)N1CCOCC1	Pol beta inh 17.8µM
Cc1cc(C)c(CN2CCN(CCCn3ccc(NC(=O)OCc4ccccc4)nc3=O)CC2)c(C)c1	none (no result: Pol beta inh)
CCOc1cc(CNc2ccc(O)cc2)cc(Cl)c1OCc1ccccc1	PI4K2A inh inconclusive, POLI inh 25.1µM (no result: PI5P4K alpha inh)
CCOc1ccccc1NC(=O)CSc1ncc2c(n1)-c1ccccc1N(CC)S2(=O)=O	none (no result: PI5P4K alpha inh)
CC(C(=O)N(C)C1CCS(=O)(=O)C1)N1C(=O)/C(=C/c2ccc(F)cc2)SC1=S (stereo not drawn)	PI5P4K alpha inh inconclusive
O=C1N=C(N2CCN(c3ccccc3)CC2)S/C1=C/c1ccco1	Pol beta inh inconclusive, POLK inh inconclusive, POLI inh 44.7µM
C[C@H](NC(=O)C1CC(=O)N(c2ccc3c(c2)OCO3)C1)C(=O)NC1CCCC1 (stereo partly drawn)	none
O=c1cc(-c2ccc(O)cc2)oc2c([C@@H]3O[C@H](CO)[C@@H](O)[C@H](O)[C@H]3O)c(O)c([C@@H]3O[C@H](CO)[C@@H](O)[C@H](O)[C@H]3O)c(O)c12	none
Cc1cc(C)c2oc(-c3ccc(C)c(NC(=S)NC(=O)/C=C/c4ccco4)c3)nc2c1	Pol beta inh 20µM, POLH inh inconclusive
COc1ccccc1CNS(=O)(=O)c1ccc2[nH]cc(C(=O)O)c(=O)c2c1	Pol beta inh 28.2µM, POLK inh 79.4µM, POLI inh inconclusive, POLH inh 3.16µM
O=C(O)c1cc(-c2ccc(/C=c3\sc4nc5ccc(Br)cc5n4c3=O)o2)ccc1Cl	Pol beta inh 1.58µM (no result: PI5P4K alpha inh, POLK inh, PI4K2A inh, POLI inh, POLH inh)
OCC1=C[C@@H](O)[C@@H]2C=CO[C@@H](OC3O[C@H](CO)[C@@H](O)[C@H](O)[C@H]3O)[C@H]12 (stereo partly drawn)	none (no result: Pol beta inh, PI5P4K alpha inh, PI4K2A inh, POLI inh, POLH inh)
CCN=C1S/C(=C\c2ccc(-c3cccc(C(=O)O)c3)o2)C(=O)N1CC	Pol beta inh 11.2µM, POLI inh inconclusive, POLH inh 20µM
